From PubChem BioAssay (NCATS)
Values without a mark were called inactive. Inconclusive results are not listed. Activity calls are given as the source filed them. Unless noted, no rule for the calls is given here.

test system: not listed separately; assay: qHTS assay to identify inhibitors of the type 1 interferon - major histocompatibility complex class I in skeletal muscle: Counter screen cell viability and HiBit confirmation (AID 1347412; active = well fitted inhibition curve with a large enough effect; also: nearly all actives have a fitted effect of over 60% in size; also: potency is read from the fitted curve at half-maximal effect; as to activity change, negative = inhibition: % is scaled to controls: 0 for no effect and ±100 for the full control effect); details: iHSKM muscle cells + IFN-b, HiBiT or CellTiter-Glo, 24 h; Potency: HiBiT; Viability, at 45.9 µM (top of the series); activity change, negative = inhibition: at the top concentration
Method in brief: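 Human myoblast knock-in line, 4.0 ng/ml IFN-beta stimulation, 24 h compound treatment. Endpoints: HiBiT lytic luminescence (HLA-B level) and CellTiter Glo (ATP). Dosing 12 concentrations, 3-fold steps, 46 uM highest final.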

SMILES	activity change, negative = inhibition [%]	Potency
CC(C)(C)c1cc(C=C(C#N)C#N)cc(C(C)(C)C)c1O	-28.8	
CC1(C(=O)O)C2CCC(O2)C1(C)C(=O)O (stereo unspecified)		inactive
Cc1c2ccncc2c(C)c2c1[nH]c1ccccc12		15.7 µM (active)
CNc1ccc2oc(C[C@H]3O[C@@]4(CC[C@H]3C)O[C@H]([C@H](C)C(=O)c3ccc[nH]3)[C@H](C)C[C@H]4C)nc2c1C(=O)O		2.49 µM (active)
c1ccc2c(c1)[I+]c1ccccc1-2		7.01 µM (active)
C[C@@H]1O[C@@H](O[C@H]2C[C@@H](O)[C@]3(CO)[C@@H]4C(CC[C@]3(O)C2)[C@@]2(O)CC[C@H]([C@@H]3COC(=O)C3)[C@@]2(C)C[C@H]4O)[C@H](O)[C@H](O)[C@H]1O (stereo partly specified)		0.557 µM (active)

target: Nuclear receptor subfamily 1 group I member 2 (Rattus norvegicus) (UniProt Q9R1A7); assay: qHTS assay for small molecule activators of the rat pregnane X receptor (rPXR) signaling pathway (AID 651751); details: rPXR reporter cells, luciferase (One-Glo), 24 h; also: 0% is about no effect
Sequence (Q9R1A7 whole entry, looked up): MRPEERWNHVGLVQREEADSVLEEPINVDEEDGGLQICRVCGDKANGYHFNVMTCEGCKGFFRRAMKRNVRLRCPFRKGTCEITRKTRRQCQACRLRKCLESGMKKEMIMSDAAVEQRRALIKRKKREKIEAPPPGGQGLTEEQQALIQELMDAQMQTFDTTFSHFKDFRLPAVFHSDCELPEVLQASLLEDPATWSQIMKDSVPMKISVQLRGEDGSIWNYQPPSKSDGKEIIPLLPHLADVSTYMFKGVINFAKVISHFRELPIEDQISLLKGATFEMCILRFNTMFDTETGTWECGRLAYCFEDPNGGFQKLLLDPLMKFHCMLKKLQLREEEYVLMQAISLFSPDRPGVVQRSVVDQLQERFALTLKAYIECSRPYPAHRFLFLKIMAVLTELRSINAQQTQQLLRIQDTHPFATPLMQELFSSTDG

SMILES	max response [%]
CCCCCl	-2.58
O=C1C=CC(=O)C=C1	0.171
O=C(O)c1cc[c]([Hg][Cl])cc1	-6.42
COc1ccc2c(c1OC)C(=O)OC2C1c2cc3c(cc2CCN1C)OCO3 (stereo unspecified)	3.69
NNC(N)=O	4.4

test system: not listed separately; assay: qHTS assay for small molecule activators of the human pregnane X receptor (PXR) signaling pathway (AID 720659); details: DPX-2 HepG2 CYP3A4-luciferase, 24 h; series mostly up to 92.3 µM; activation: at the top concentration; also: 0% is about no effect

SMILES	activation [%]
CCCCCl	-11.8
O=C1C=CC(=O)C=C1	-8.76
O=C(O)c1cc[c]([Hg][Cl])cc1	2.17
CC[C@H](C)[C@H]1O[C@]2(C=C[C@@H]1C)C[C@@H]1C[C@@H](C/C=C(\C)[C@@H](O[C@H]3C[C@H](OC)[C@@H](O[C@H]4C[C@H](OC)[C@@H](O)[C@H](C)O4)[C@H](C)O3)[C@@H](C)/C=C/C=C3\CO[C@@H]4[C@H](O)C(C)=C[C@@H](C(=O)O1)[C@]34O)O2	-23.4
NNC(N)=O	-0.349
